# The panel holds about 83,000 compounds, 20% with a hit somewhere; the sample as a whole holds those more often.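 Interpretation: 100, growth as untreated; towards 0, rising growth inhibition; 0, no net growth; 0 to -100, cell death. Compounds scoring below 10 were considered active.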 Unmarked numbers belong to inactive results. Calls of active or inactive are those of the source.
# Experiments:
# Assay in all cases: NCI-60 one-dose screen, 48 h (100 = growth as untreated, 0 = no growth, -100 = all killed)
# [1] = tested on: DU-145 prostate; settings: 10 µM
# [2] = tested on: K-562 leukemia; settings: 10 µM
# [3] = tested on: MALME-3M melanoma; settings: 10 µM
# [4] = tested on: MDA-MB-231 breast; settings: 10 µM
# [5] = tested on: RXF 393 renal; settings: 10 µM
# [6] = tested on: SF-268 CNS; settings: 10 µM
# [7] = tested on: SF-295 CNS; settings: 10 µM
# [8] = tested on: SF-539 CNS; settings: 10 µM
# [9] = tested on: UACC-257 melanoma; settings: 10 µM
# [10] = tested on: M14 melanoma; settings: 10 µM
# [11] = tested on: HT29 colon; settings: 10 µM
# [12] = tested on: SNB-75 CNS; settings: 10 µM
# [13] = tested on: SNB-19 CNS; settings: 10 µM
# [14] = tested on: U251 CNS; settings: 10 µM
# [15] = tested on: PC-3 prostate; settings: 10 µM
# [16] = tested on: SK-MEL-5 melanoma; settings: 10 µM
# [17] = tested on: UACC-62 melanoma
# [18] = tested on: LOX IMVI melanoma; settings: 10 µM
# [19] = tested on: SK-MEL-28 melanoma; settings: 10 µM
# [20] = tested on: HCT-15 colon; settings: 10 µM
compound,measurement,setting,value
S=C1CCCCCN1,growth,[1],110%
same,growth,[2],107%
same,growth,[3],107%
same,growth,[4],111%
same,growth,[5],123%
same,growth,[6],99.6%
same,growth,[7],102%
same,growth,[8],96.8%
same,growth,[9],97.8%
same,growth,[10],105%
same,growth,[11],108%
same,growth,[12],89.1%
same,growth,[13],99.1%
same,growth,[14],111%
same,growth,[15],105%
same,growth,[16],107%
same,growth,[17]; 10 µM unless noted,100%
same,growth,[18],101%
same,growth,[19],105%
COc1ccc(C2(O)CCCCC2)cc1,growth,[1],112%
same,growth,[2],111%
same,growth,[3],105%
same,growth,[4],97%
same,growth,[5],103%
same,growth,[6],105%
same,growth,[7],105%
same,growth,[8],109%
same,growth,[9],99.1%
same,growth,[10],101%
same,growth,[11],106%
same,growth,[14],100%
same,growth,[15],89.7%
same,growth,[16],98.6%
same,growth,[17]; 10 µM unless noted,94.7%
same,growth,[18],96.1%
same,growth,[19],120%
NC(=S)NN=C1CCCC1,growth,[1],96.8%
same,growth,[2],65.7%
same,growth,[3],85.3%
same,growth,[4],95%
same,growth,[5],107%
same,growth,[6],89.3%
same,growth,[7],95.7%
same,growth,[8],110%
same,growth,[9],66.9%
same,growth,[10],83.1%
same,growth,[20],77.9%
same,growth,[12],99.3%
same,growth,[13],105%
same,growth,[14],73.2%
same,growth,[15],89.9%
same,growth,[16],97.8%
same,growth,[17]; 10 µM unless noted,103%
same,growth,[18],88.6%
same,growth,[19],101%
O=[N+]([O-])c1ccc(/C=C/C=C/c2ccccc2)c(Cl)c1,growth,[1],109%
same,growth,[2],91.8%
same,growth,[3],116%
same,growth,[4],89.6%
same,growth,[5],103%
same,growth,[6],111%
same,growth,[7],98.7%
same,growth,[8],99%
same,growth,[9],95.1%
same,growth,[10],106%
same,growth,[11],90.3%
same,growth,[12],94.2%
same,growth,[13],99.7%
same,growth,[14],92%
same,growth,[15],94.1%
same,growth,[16],101%
same,growth,[17]; 10 µM unless noted,96.6%
same,growth,[18],98%
same,growth,[19],106%
C/C(=C\c1ccc([N+](=O)[O-])cc1)C(=O)O,growth,[1],110%
same,growth,[2],97.9%
same,growth,[3],108%
same,growth,[4],102%
same,growth,[5],102%
same,growth,[6],105%
same,growth,[7],98.4%
same,growth,[8],100%
same,growth,[9],98.8%
same,growth,[10],95.1%
same,growth,[11],107%
same,growth,[12],88.5%
same,growth,[13],97.7%
same,growth,[15],84.2%
same,growth,[16],97.8%
same,growth,[17]; 10 µM unless noted,99.6%
same,growth,[18],98.6%
same,growth,[19],111%
C=C1CC/C=C(\C)C(=O)C[C@@H]2[C@@H]1CC2(C)C,growth,[1],102%
same,growth,[2],102%
same,growth,[3],103%
same,growth,[4],125%
same,growth,[5],55.1%
same,growth,[6],99.5%
same,growth,[7],108%
same,growth,[8],107%
same,growth,[9],111%
same,growth,[10],98.3%
same,growth,[11],112%
same,growth,[13],95.7%
same,growth,[14],100%
same,growth,[15],92.6%
same,growth,[16],106%
same,growth,[17]; 10 µM,101%
same,growth,[17]; 100 µM,-99.1% (active)
same,growth,[18],89.7%
same,growth,[19],104%
CCN(CC)c1ccc2nc3ccc(=[N+](CC)CC)cc-3oc2c1,growth,[1],37.6%
same,growth,[2],21%
same,growth,[3],-48.6% (active)
same,growth,[4],-12.1% (active)
same,growth,[5],53.1%
same,growth,[6],13.9%
same,growth,[7],1.09% (active)
same,growth,[8],21.2%
same,growth,[9],-55.8% (active)
same,growth,[10],-34.1% (active)
same,growth,[20],35.5%
same,growth,[12],1.61% (active)
same,growth,[13],-1.56% (active)
same,growth,[14],-13.9% (active)
same,growth,[15],4.1% (active)
same,growth,[16],-53.4% (active)
same,growth,[17]; 10 µM unless noted,-39.1% (active)
same,growth,[18],-22.7% (active)
same,growth,[19],2.45% (active)
O=C1C=C(O)C(=O)C=C1O,growth,[1],119%
same,growth,[2],103%
same,growth,[3],144%
same,growth,[4],104%
same,growth,[5],150%
same,growth,[6],101%
same,growth,[7],115%
same,growth,[8],98.7%
same,growth,[9],107%
same,growth,[10],104%
same,growth,[11],105%
same,growth,[12],95.1%
same,growth,[13],104%
same,growth,[14],104%
same,growth,[15],101%
same,growth,[16],114%
same,growth,[17]; 10 µM unless noted,102%
same,growth,[18],98.9%
same,growth,[19],114%

# From PubChem BioAssay (NCI)
